# Assay outcomes as filed in PubChem BioAssay.
# Sampled rows, rich in hits. Any-hit rate of the full collection: about 14%.
# AID923: qHTS Assay for Allosteric/Competitive Inhibitors of Caspase-1: Spectroscopic Profiling in AFC Spectral Region; compound fluorescence, AFC spectral region (405/520 nm); Potency, µM (doses to about 57.5 µM), without a hit: top-dose fluorescence increase, most hits filed as activators; 75,000 compounds, 1.1% hits; AID 923, 2007; further: potency means the concentration at half of the fitted maximal effect; 0% is about no effect
#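 Compound autofluorescence profiled at 405 nm ex/520 nm em during kinetic caspase 1 run (50 nM enzyme, 5 uM Ac-WEHD-AFC, HEPES pH 7.5, 10 mM DTT). Titration up to 57 uM; baseline from regression intercept, normalized to AFC standard curve.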
# A350 fluor: qHTS Assay for Spectroscopic Profiling in A350 Spectral Region; 59,000 compounds, 11% hits; max dye-equivalent concentration, M; AID 590, 2007; Compound autofluorescence, 340/450 nm, Alexa 350 dye-equivalents; active compounds read high; in the data active means max dye-equivalent concentration above about 10 nM; inconclusive means mostly about 1.1 nM to 9.6 nM
# CRE-bla Fsk: Cell signaling CRE-BLA (Fsk stim). 71,000 compounds, 2.5% hits. Potency, µM (top dose mostly 38.2 µM), for inactives: at the top dose activity change, negative = inhibition, usual class: activators. CHO CRE-bla reporter (cAMP response element driving beta-lactamase), forskolin EC10, beta-lactamase ratio. AID 662, 2007; active means well fitted activation curve with a large enough effect in the signal ratio, with a control signal flat, not every such curve was filed as active; inconclusive means small, poorly fitted or top-dose-only effect, or effect the other way, or a change in a side signal; the % refers to the signal ratio; further: potency means the concentration at half of the fitted maximal effect; % of control where 0% means no effect
#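 Cells were plated overnight at 37 °C, exposed to compound titrations plus EC10 NKH 477 for 3 h, then given CCF4 dye for 2 h at room temperature. Blue/green (460/530 nm) ratio was converted to %Activity and AC50 values calculated.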
# HADH2 inhib: qHTS Assay for Inhibitors of HADH2 (Hydroxyacyl-Coenzyme A Dehydrogenase, Type II). recombinant HADH2, NADH fluorescence, beta-hydroxybutyryl-CoA. 73,000 compounds, 3.4% hits. 3-hydroxyacyl-CoA dehydrogenase type-2 (Homo sapiens), Q99714. Potency, µM (doses to about 57.1 µM), for inactives: at the top dose activity change, negative = inhibition, most hits filed as inhibitors. AID 886, 2007; further: potency means the concentration at half of the fitted maximal effect; on the % scale 0 is the no-effect control and ±100 the full control effect; nearly all actives have a fitted effect of over 60% in size
# Target sequence (Q99714 whole entry, looked up, one chain of several): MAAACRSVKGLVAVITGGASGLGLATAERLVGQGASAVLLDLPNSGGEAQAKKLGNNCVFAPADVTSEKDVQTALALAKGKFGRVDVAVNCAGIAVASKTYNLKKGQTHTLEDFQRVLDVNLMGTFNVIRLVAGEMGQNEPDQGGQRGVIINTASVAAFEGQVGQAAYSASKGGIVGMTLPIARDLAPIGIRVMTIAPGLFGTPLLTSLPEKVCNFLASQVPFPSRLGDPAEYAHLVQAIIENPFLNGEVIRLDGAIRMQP
#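 His-tagged recombinant enzyme from E. coli, 20 nM, preincubated 15 min RT with compound; reaction started with 1 mM NAD+ and 90 uM beta-hydroxybutyryl-CoA in 100 mM Tris-HCl pH 9.0. NADH fluorescence (ex 360/em 450) read over 4 min; last-minus-first difference.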
# 4MU fluor: qHTS Assay for Spectroscopic Profiling in 4-MU Spectral Region. compound autofluorescence, 340/450 nm, 4-MU equivalents; active compounds read high. max dye-equivalent concentration, M. 59,000 compounds, 11% hits. AID 589, 2007; in the data active means max dye-equivalent concentration above about 10 nM; inconclusive means mostly about 1.1 nM to 9.6 nM
#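 Intrinsic fluorescence at 340/450 nm (ex/em) was read after 15 min at room temperature in pH 8.0, 100 mM Tris. Each compound concentration expressed as 4-MU-equivalent concentration from a six-point 4-MU standard series on each plate.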
# HSD17B inh: qHTS Assay for Inhibitors of HSD17B4, hydroxysteroid (17-beta) dehydrogenase 4 | 3-hydroxyacyl-CoA dehydrogenase type-2 (Homo sapiens), Q99714 | recombinant HSD17B10, NADH fluorescence kinetic | Potency, µM (series often up to 57.1 µM), without a hit: at the top dose activity change, negative = inhibition, hits mostly inhibitors | 75,000 compounds, 7.6% hits | AID 893, 2007;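 further: the protocol describes HADH2 (HSD17B10) and not the HSD17B4 of the title; potency means the concentration at half of the fitted maximal effect; on the % scale 0 is the no-effect control and ±100 the full control effect; nearly all actives have a fitted effect of over 70% in size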
#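 20 nM HADH2, pH 9.0 Tris/Tween; cpd preinc 15 min RT; start w/ 1 mM NAD+ + 90 uM b-hydroxybutyryl-CoA; kinetic fluor ex360/em450 q30s x 4 min; delta last-first.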
# Active calls of the source: *; i = inactive; ? = inconclusive; . = no result shown; [ ] = dose if it differs, or a comment. Unless noted, the call rests on the fitted dose curve; in most records, active means well fitted curve in the direction sought with a large enough effect; inconclusive means small, poorly fitted or top-dose-only effect, or another doubt; inactive means no such curve, though single readings can be large; an effect the other way counts as inactive or inconclusive.
SMILES,AID923,A350 fluor,CRE-bla Fsk,HADH2 inhib,4MU fluor,HSD17B inh
O=C1CCC=C1[C@@H](O)CCc1ccccc1,-0.3%[11.5 µM],.,.,2.5%[11.4 µM],.,2.8%[11.4 µM]
COc1ccc(-c2cn3cccnc3n2)cc1NC(=O)C1CC1,2.3%,7.2e-08M*,?,18.1%,7.41e-08M*,?
CCOC(=O)c1c(NC(=O)c2cc(C3CC3)on2)sc(C(C)=O)c1C,0.7%,.,9.3%,-5.4%,.,-3.1%
CCOc1cc(NC(=O)c2ccco2)c(OCC)cc1NC(=O)COc1ccccc1C,2.4%,8.98e-08M*,11.3%,-2.5%,1.02e-07M*,-14.7%
CCOC(=O)C1=C(C)OC(N)=C(C#N)C1c1cc2ccccc2nc1N1CCCCC1 (centres undefined),.,1.67e-07M*,.,.,1.48e-07M*,.
COc1cc(C2C(C#N)=C(N)Oc3cc(C)oc(=O)c32)cc2c1OCO2 (centres undefined),-2.0%,i,6.3%,-23.8%,i,20µM*
Cc1nc2n(n1)C(c1ccccc1)C1=C(CC(c3ccco3)CC1=O)N2 (centres undefined),0.3%,3.14e-07M*,?,?,2.42e-07M*,?
COc1ccc2[nH]c(=O)c(CN(C)C(=O)c3ccncc3)cc2c1,0.3%,1.84e-07M*,14.4%,-11.1%,1.38e-07M*,31.6µM*
COC(=O)CC[C@@H](C)[C@H]1CC[C@H]2[C@@H]3CC[C@@H]4C[C@H](O)CC[C@]4(C)[C@H]3C[C@H](O)[C@]12C,0.1%,.,.,.,.,9.6%
Cn1c(SCC(=O)NCc2cccs2)nnc1-c1ccc(S(=O)(=O)N2CCCC2)cc1,-0.1%,i,-3.9%,-6.6%,i,2.8%
COc1c(OC)c2occc2c2oc(=O)ccc12,0.7%,.,.,.,.,-2.7%
O=c1[nH]c2cc(Cl)ccc2c(O)c1-c1ccc(Oc2ccccc2)cc1,-0.7%,i,-15.6%,-27.0%,i,-9.5%
O=C(CSc1ccc2nnc(-c3ccc(Cl)cc3)n2n1)N1CCN(c2ccccc2)CC1,-0.5%,.,-3.8%,-7.4%,.,-0.8%
O=C(CN1C(=O)c2ccccc2C1=O)[C@@H](O)CN1C(=O)c2ccccc2C1=O,-3.4%[11.5 µM],i,-1.2%[7.6 µM],-2.8%[11.4 µM],i,3.4%[11.4 µM]
CCOC(=O)c1c(NC(=O)CSc2nnc(-c3ccccc3C)n2C)sc(C(C)=O)c1C,1.2%,1.47e-08M*,?,25.1µM*,?,?
COC(=O)c1ccccc1NC(=O)CN(C1CCCCC1)S(C)(=O)=O,1.0%,?,3.16µM*,-29.1%,?,-15.3%
CC1CCN(c2ncccc2C(=O)O)CC1,-1.0%,?,-2.8%,6.3%,?,4.4%
COc1ccc(-c2cn3cccnc3n2)cc1NC(=O)C1CCCC1,0.2%,1.02e-07M*,?,13.7%,1.02e-07M*,?
Cc1ccc(-n2ncc3c(NCc4ccccc4)ncnc32)cc1,-0.4%,3.23e-08M*,2.9%,?,2.45e-08M*,?
Cc1ccc(-c2nc(CN(C)C)cc(CN(C)C)c2O)cc1,1.4%,4.27e-07M*,?,25.1µM*,4.48e-07M*,31.6µM*
CCn1c(SCC(=O)N2CCCCC2)nnc1-c1ccc(S(=O)(=O)N2CCN(C)CC2)cc1,0.0%,i,1.7%,8.6%,i,25.1µM*
COC(=O)[C@@]1(Cc2ccccc2)[C@H]2c3cc(C(=O)N4CCCC4)[nH]c3C[C@H]2CN1C(=O)c1ccccc1,-3.2%,.,2µM*,-4.3%,.,6.6%
CCC(=O)Nc1ccc(NC(=O)c2ccco2)c(OC)c1,-2.3%,i,-2.5%,4.9%,i,-2.7%
C=CCn1c(SCC(=O)NCC2CCCO2)nc2scc(-c3ccco3)c2c1=O (centres undefined),0.1%,i,6.31µM*,-11.1%,i,-3.5%
CC(=O)O[C@@H]1CC[C@]2(C)C(=C[C@@H]([C@@H]3C=C4C[C@@H](OC(C)=O)CC[C@]4(C)C4=C3[C@H]3C[C@@H]5O[C@@]6(CC[C@H](C)CO6)[C@@H](C)[C@@H]5[C@@]3(C)CC4)C3=C2CC[C@@]2(C)[C@H]4[C@@H](C)[C@]5(CC[C@H](C)CO5)O[C@@H]4C[C@H]32)C1,-0.4%[11.5 µM],i,-6.8%[7.6 µM],7.2%[11.4 µM],i,-4.1%[11.4 µM]
SMILES,AID923,A350 fluor,CRE-bla Fsk,HADH2 inhib,4MU fluor,HSD17B inh
CN(C)Cc1cc(C(C)(C)C)cc(CN(C)C)c1O,-0.5%[11.5 µM],i,-2.2%[7.6 µM],3.4%[11.4 µM],i,3.7%[11.4 µM]
CCC1OCCC=CC1C (centres undefined),0.3%[11.5 µM],.,.,2.0%[11.4 µM],.,3.2%[11.4 µM]
C[C@@H]1[C@H](C)CC[C@@]2(C(=O)O)CC[C@]3(C)C(=CC[C@H]4[C@@]5(C)CC[C@@H](O)C(C)(C)[C@@H]5CC[C@@]43C)[C@@H]12,0.1%[25.7 µM],i,4.5%[17.1 µM],-11.5%[25.6 µM],i,2.4%[25.6 µM]
N#Cc1nc(-c2ccc(OCc3ccccc3)cc2)oc1NCCN1CCOCC1,1.0%,?,?,i,?,31.6µM*
Cc1ccc(C(C(=O)NCCc2ccccc2)N(C(=O)c2csnn2)C2CC2)o1 (centres undefined),-0.1%,?,6.1%,-5.4%,?,1.8%
CO[C@@H]1COC(=O)[C@H](C)NC(=O)C/C=C\[C@@H](C)[C@H](OC)COC(=O)[C@H](C)NC(=O)C/C=C\[C@H]1C,-0.4%[11.5 µM],.,.,-2.6%[11.4 µM],.,1.2%[11.4 µM]
CCOC(=O)N1CCC(N2C(=O)c3ccc(C(=O)O)cc3C2=O)CC1,0.8%,1.24e-08M*,?,5.7%,1.23e-08M*,-1.2%
C[C@H]1[C@H](O)[C@@H](C)C=CC=CC=CC=CC=CC=CC=C[C@H](O[C@@H]2O[C@@H](C)[C@H](O)[C@@H](N)[C@@H]2O)C[C@@H]2O[C@](O)(C[C@@H](O)C[C@@H](O)[C@@H](O)CC[C@@H](O)C[C@@H](O)CC(=O)O[C@H]1C)C[C@H](O)[C@H]2C(=O)O,-1.1%[11.5 µM],i,-0.2%[7.6 µM],0.8%[11.4 µM],i,3.16µM*
CCOc1ccc2[nH]c(=O)c(CN(CCO)C(=O)CC)cc2c1,-1.6%,9.49e-07M*,8.8%,-116.6%,6.28e-07M*,31.6µM*
CC1(C)Cc2[nH]c(=O)c(C#N)cc2CS1,.,1.25e-08M*,.,.,?,.
CN1CCN(c2cc(-c3ccccc3Cl)ncn2)CC1,0.8%,i,4.8%,11.3%,i,8.2%
COc1ccc(-c2nc(C#N)c(N3CCN(c4cccc(Cl)c4)CC3)o2)cc1OC,-0.2%,?,-5.7%,?,?,4.6%
Cc1cc(O)cc(=O)o1,-4.0%,.,.,.,.,-7.2%
COc1cc(-c2cc(OC)c3c(C)oc(C)c3c(=O)c2)ccc1O,1.1%,i,22.2%,?,i,?
COc1ccc(NC(=O)c2cc(Cl)ccc2NC(=O)c2ccco2)c(OC)c1,3.4%,i,21.4%,41.2%,i,31.6µM*
COc1cc(NC(=O)c2cc3ccccc3o2)c(OC)cc1Cl,11.3%,.,?,-5.6%,.,31.6µM*
COc1ccc(Oc2ncc3ncc(=O)n(Cc4cccc(OC)c4)c3n2)cc1,-0.2%,i,?,2.5%,i,-0.3%
O=C(Cn1cc(C(=O)C2CC2)c2ccccc21)NCC1CCCO1 (centres undefined),-2.5%,5.66e-08M*,13.4%,-1.9%,6.14e-08M*,15.1%
O=c1cc(CN2CCC3(CC2)OCCO3)c2c(ccc3ccccc32)o1,0.7%,1.52e-08M*,?,-4.3%,1.37e-08M*,-0.9%
Cc1cc(C(F)(F)F)nn1CC(=O)Nc1cccnc1,0.5%,3.04e-08M*,?,8.9%,2.86e-08M*,2.0%
